The text below walks through data of PubChem BioAssay (NCATS).

The nature of experiment [1]: Quantitative High-Throughput drug screen in 47 multiple myeloma cell lines against the NCATS MIPE library collection: U266_ATCC cell viability assay (AID 1919864). Further: nearly all actives have a fitted effect of over 35% in size. Put shortly:
(§1)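 Cells were exposed to library compounds for 48 hours, after which ATP was measured by CellTiter-Glo. Signal was taken as median relative luminescence units.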

Experiment [2] in a line: Quantitative High-Throughput drug screen in 47 multiple myeloma cell lines against the NCATS MIPE library collection: XG6_PLB cell viability assay (AID 1919865). Further: nearly all actives have a fitted effect of over 40% in size. Put shortly: as §1
Experiment [3] can be described thus: Quantitative High-Throughput drug screen in 47 multiple myeloma cell lines against the NCATS MIPE library collection: XG1_PLB cell viability assay (AID 1919866). Further: nearly all actives have a fitted effect of over 35% in size. Put shortly:
as §1

Experiment [4] in a line: Quantitative High-Throughput drug screen in 47 multiple myeloma cell lines against the NCATS MIPE library collection: PE2_PLB cell viability assay (AID 1919869). Further: nearly all actives have a fitted effect of over 35% in size. Put shortly:
as §1

Experiment [5] can be described thus: Quantitative High-Throughput drug screen in 47 multiple myeloma cell lines against the NCATS MIPE library collection: PCM6_Riken cell viability assay (AID 1919870). Further: nearly all actives have a fitted effect of over 30% in size. Put shortly: as §1
Experiment [6] is described as follows: Quantitative High-Throughput drug screen in 47 multiple myeloma cell lines against the NCATS MIPE library collection: OPM2_DSMZ cell viability assay (AID 1919872). Further: nearly all actives have a fitted effect of over 30% in size. Put shortly: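 Viability readout: CellTiter-Glo luminescence following 5 min room-temperature incubation with reagent. Prior exposure: 48 h, 37C, humidified 5% CO2, 500 cells per well.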
Experiment [7] is described as follows: Quantitative High-Throughput drug screen in 47 multiple myeloma cell lines against the NCATS MIPE library collection: VP6_DJ cell viability assay (AID 1919867). Further: nearly all actives have a fitted effect of over 40% in size. Put shortly: as §1
Experiment [8] is described as follows: Quantitative High-Throughput drug screen in 47 multiple myeloma cell lines against the NCATS MIPE library collection: RPMI8226_ATCC cell viability assay (AID 1919871). Further: nearly all actives have a fitted effect of over 30% in size. Put shortly:
as §1

Experiment [9] is described as follows: Quantitative High-Throughput drug screen in 47 multiple myeloma cell lines against the NCATS MIPE library collection: UTMC2_PLB cell viability assay (AID 1919868). Further: nearly all actives have a fitted effect of over 55% in size. Put shortly: as §1

Inconclusive results are not listed. The source made the active and inactive calls. The call rests on the fitted dose curve; in most records, active means well fitted cell-killing curve with a large enough effect; inconclusive means small, poorly fitted or top-dose-only effect, or effect the other way; inactive means no such curve, though single readings can be large or run the other way.
Potency means the concentration at half of the fitted maximal effect.

Consider `CN(CCOc1ccc(NS(C)(=O)=O)cc1)CCc1ccc(NS(C)(=O)=O)cc1`, for which the Potency result in experiment [1], in experiment [3], in experiment [4], in [5] and in experiment [6] was “inactive” throughout. The Potency in experiment [2] was 13.2 µM (active).

For the compound `CC1COc2c(N3CCN(C)CC3)c(F)cc3c(=O)c(C(=O)O)cn1c23` (configuration not stated), the Potency result in [1], in experiment [3], in experiment [7], in [8] and in [6] was “inactive” throughout.

As to `COc1ccc2c(c1)c(CC(=O)O)c(C)n2C(=O)c1ccc(Cl)cc1`, the Potency in experiment [1] was 18.7 µM (active); in experiment [2] it was 18.7 µM (active); in experiment [3], 5.26 µM (active); in experiment [7], 20.9 µM (active). Moreover, the Potency result in experiment [4], in experiment [8] and in [6] was “inactive” each time.

As to `C[C@H]1c2cccc(O)c2C(O)=C2C(=O)[C@]3(O)C(O)=C(C(N)=O)C(=O)[C@@H](N(C)C)[C@@H]3[C@@H](O)[C@@H]21`, the Potency in [2] and in [3] was 18.7 µM (active) throughout.

Regarding `C[C@](N)(Cc1ccc(O)c(O)c1)C(=O)O`, the Potency in [1] is 18.7 µM (active); in experiment [6], 7.43 µM (active). For the same compound, the Potency result in [3], in [9] and in [5] was “inactive” throughout.

Regarding `CNCCCC12CCC(c3ccccc31)c1ccccc12`, the Potency was 16.6 µM (active) in experiment [1]; 18.7 µM (active) in [2]; 26.4 µM (active) in [3]; 20.9 µM (active) in experiment [7]; 23.5 µM (active) in experiment [4]; 23.5 µM (active) in experiment [5]. For the same compound, the Potency in experiment [6] is 23.5 µM (active).

`COc1nc(C)nc(Cl)c1NC1=NCCN1`: the Potency in experiment [1] is 20.9 µM (active). Moreover, in [6], the Potency result is “inactive”.

Regarding `Cc1ccccc1N1C(=O)c2cc(S(N)(=O)=O)c(Cl)cc2NC1C` (configuration not stated), the Potency in experiment [1] is 3.72 µM (active); in [5], 5.9 µM (active). In addition, the Potency entry in experiment [2], in [3], in [4] and in [6] was “inactive” throughout.

Consider `Cc1ccc(C(=O)Nc2ccc(S(=O)(=O)O)c3cc(S(=O)(=O)O)cc(S(=O)(=O)O)c23)cc1NC(=O)c1cccc(NC(=O)Nc2cccc(C(=O)Nc3cc(C(=O)Nc4ccc(S(=O)(=O)O)c5cc(S(=O)(=O)O)cc(S(=O)(=O)O)c45)ccc3C)c2)c1`, for which, in [1], the Potency result is “inactive”. In addition, in experiment [4], the Potency was 5.9 µM (active).

Take `NS(=O)(=O)c1cc2c(cc1Cl)NCNS2(=O)=O`: the Potency in [3] is 7.43 µM (active). Besides, the Potency entry in experiment [8] and in experiment [6] was “inactive” each time.

In the case of `CN(C)CCC=C1c2ccccc2C=Cc2ccccc21`, the Potency entry in experiment [4] and in experiment [6] was “inactive” in each case.

Consider `CC(C)Cc1ccc(C(C)C(=O)O)cc1` (configuration not stated), for which, in experiment [2], the Potency is 6.45 µM (active). In addition, the Potency entry in experiment [3], in experiment [9], in experiment [4], in experiment [8] and in experiment [6] was “inactive” each time.

`CS(=O)(=O)Nc1ccc([N+](=O)[O-])cc1Oc1ccccc1`: the Potency entry in experiment [2], in experiment [3], in experiment [7] and in experiment [5] was “inactive” throughout.

For the compound `Cn1ccc2cc3c(cc21)CCN3C(=O)Nc1cccnc1`, the Potency in [2] was 11.8 µM (active); in experiment [7] it was 14.8 µM (active); in experiment [5], 23.5 µM (active).

On to `O=C(CCCN1CCC(O)(c2ccc(Cl)cc2)CC1)c1ccc(F)cc1`, for which the Potency entry in experiment [6] is “inactive”.

For `CN1CCN2c3ccccc3Cc3ccccc3C2C1` (configuration not stated), the Potency in [2] is 10.5 µM (active); in experiment [3], 18.7 µM (active); in [7], 3.72 µM (active). Also, the Potency result in experiment [9] was “inactive”.

Turning to `N[C@@H](Cc1c[nH]c2ccc(O)cc12)C(=O)O`, the Potency result in experiment [3] and in experiment [6] was “inactive” throughout. For the same compound, the Potency in experiment [7] was 16.6 µM (active).

On to `CC(=O)OCC(CCn1cnc2cnc(N)nc21)COC(C)=O`, for which the Potency result in [2], in [3], in experiment [7], in [9], in experiment [4] and in experiment [5] was “inactive” in each case. Also, the Potency entry in experiment [8] and in [6] was “inactive” in each case.

Regarding `COc1cc2c(c(OC)c1OC)-c1ccc(OC)c(=O)cc1[C@@H](NC(C)=O)CC2`, the Potency result in [2], in experiment [3], in [7], in experiment [9], in [4] and in experiment [5] was “inactive” throughout. The Potency result in experiment [6] was “inactive”.

For `O=c1c(O)c(-c2ccc(O)c(O)c2)oc2cc(O)cc(O)c12`, the Potency in experiment [2] was 16.6 µM (active); in [3] it was 18.7 µM (active); in [7], 16.6 µM (active); in experiment [4] it was 18.7 µM (active); in experiment [5], 18.7 µM (active). Further, the Potency entry in experiment [8] was “inactive”.

Regarding `Clc1ccc2c(c1)C(N1CCNCC1)=Nc1ccccc1O2`, the Potency entry in experiment [2], in experiment [3] and in [6] was “inactive” each time.

With `CCOC(=O)c1ncn2c1CN(C)C(=O)c1cc(F)ccc1-2`, the Potency entry in experiment [2], in [3], in experiment [4], in experiment [5] and in [6] was “inactive” throughout.

As to `OCCN1CCN(CCCN2c3ccccc3Sc3ccc(C(F)(F)F)cc32)CC1`, the Potency is 23.5 µM (active) in experiment [2]; 20.9 µM (active) in experiment [3]; 16.6 µM (active) in [7]; 20.9 µM (active) in experiment [4]; 23.5 µM (active) in [5]; 16.6 µM (active) in experiment [8]. For the same compound, the Potency result in experiment [6] was “inactive”.

In the case of `O=C1Cc2cc(CCN3CCN(c4nsc5ccccc45)CC3)c(Cl)cc2N1`, the Potency is 23.5 µM (active) in experiment [2]; 23.5 µM (active) in experiment [3]; 16.6 µM (active) in experiment [7]; 20.9 µM (active) in experiment [9]; 18.7 µM (active) in experiment [4]; 18.7 µM (active) in experiment [5]. Moreover, in experiment [8], the Potency was 20.9 µM (active).

Regarding `Nc1c2c(nc3ccccc13)CCCC2`, the Potency entry in experiment [2], in experiment [3], in experiment [4] and in experiment [5] was “inactive” each time. Moreover, the Potency in [8] was 1.32 µM (active).

As to `CC1(C)O[C@H]2CC(=O)OC[C@]23[C@H]2CC[C@@]4(C)[C@H](c5ccoc5)OC(=O)[C@H]5O[C@]54[C@]2(C)C(=O)C[C@@H]13`, the Potency result in [2], in experiment [3], in experiment [4], in experiment [8] and in experiment [6] was “inactive” throughout.

Consider `CC(C)NCC(O)COc1ccc(CCOCC2CC2)cc1` (configuration not stated), for which the Potency entry in experiment [3], in experiment [9], in experiment [4], in [5], in experiment [8] and in [6] was “inactive” each time.
